# Not all results are given here.
# aSyn UTR act – Activators working through SNCA 5'UTR binding (MLPCN); alpha-synuclein 5'UTR reporter, activators screen; activity score, % (tested at 7.5 µM), hits read low; hit rate 7.1% among 300,000; AID 1814; in the data active = activity score below about -60%
# * = called active by the depositor.
SMILES,aSyn UTR act
C/C(=N/NC(=O)c1ccoc1C)c1ccc(N2CCOCC2)cc1,-131*
O=C(/C=C\Nc1ccc(Cl)cn1)c1ccc(Br)cc1,-165*
NC(=O)c1ccsc1NC(=O)c1coc2ccccc2c1=O,-156*
COc1ccccc1-c1nc(-c2ccccn2)no1,77
CCOc1ccc(NC(=O)Nc2cccc(C)n2)cc1,-143*
Brc1ccc(-c2ccc(/C=N/Nc3nc4ccccc4[nH]3)o2)cc1,-227*
CC(C)(C)c1ccc(NC(=O)c2ccccc2)c([N+](=O)[O-])c1,-100*
COc1ccc(C(=O)Nc2ccc3nc(C)sc3c2)cc1OC,-101*
O=C(c1ccco1)N1CCC(c2ccccc2)C1 (stereo unspecified),-109*
O=C(/C=C/c1ccc(F)cc1)NC(=S)Nc1ccccc1O,-210*
COc1ccc2oc(=O)c(-c3nnc(N)s3)cc2c1,-97*
CC(=C/c1ccccc1)/C=N/NC(=O)c1cccs1,-90*
Cc1ccc(C)c(OCC(=O)Nc2c[nH]c(=O)[nH]c2=O)c1,81
Cc1cc(C)n(-c2nc(-c3ccc(Cl)cc3)cs2)n1,-93*
Oc1sc(C=Nc2ccccc2)c2ccccc12,-254*
Cc1ccc(-c2csc(NC(=O)c3cccc(C)c3)c2C(=O)O)cc1,-71*
CCOc1ccc(NC(=O)Nc2cc(C)ccc2F)cc1,-199*
Clc1ccc(C#Cc2cccnc2)cc1,-187*
CN[C@H]1CCc2cc(OC)c(OC)c(OC)c2-c2ccc(OC)c(=O)cc21,90
C(=N\Nc1nc2ccccc2s1)/c1ccco1,-80*
O=C(Nc1ccc2sccc2c1)c1ccc(Cl)s1,-198*
Cc1cc2c(C)nc(N/N=C/c3ccc(F)cc3)nc2o1,-72*
COc1ccc2c(c1OC)C(=O)OC2Nc1nc(-c2ccc(-c3ccccc3)cc2)cs1 (stereo unspecified),-233*
O=C(NCC(=O)N1CCCCCC1)c1ccc(Cl)cc1,-65*
O=C(COc1ccc2ccccc2c1Br)Nc1ccncc1,-84*
SMILES,aSyn UTR act
O=C(Nc1ccc(CN2CCOCC2)cc1)c1ccc(Br)o1,-104*
CC(C)(C)Nc1nc(N2CCCC2)nc(N2CCCC2)n1,68
O=C(/C=C/c1ccccc1)NC1CC2CCC1C2 (stereo unspecified),-110*
COc1ccc(-c2cc(=O)c3cc(O)ccc3o2)cc1,-121*
Cc1cccc(-n2cnc(C(=O)NC3CCCCCC3)c2)n1,-101*
Nc1ccc(S(=O)(=O)Nc2nccc(/C=C/c3ccccc3F)n2)cc1,-65*
c1ccc2c(c1)CCN(c1nc3ccccc3n3cnnc13)C2,-122*
O=C(CNC(=O)c1cccs1)c1ccc(Br)cc1,-176*
COc1ccc(-c2csc(NNC3=NCCCCC3)n2)cc1,-63*
C/C(=N\Nc1nc2ccccc2[nH]1)c1ccc(N2CCOCC2)cc1,-163*
COc1cc(/C=N/NC(=O)c2ccc(O)cc2)ccc1OCC(=O)Nc1cccc([N+](=O)[O-])c1,-82*
O=[N+]([O-])c1cc(-c2ccc(C(=S)N3CCOCC3)o2)ccc1Cl,-72*
COC(=O)CC(=O)CSc1nc2c(cc1C#N)CCCCC2,-62*
N/C(=N\OC(=O)c1cccc2ccccc12)c1ccccn1,102
O=C(Nc1nc(-c2ccc(F)cc2)cs1)C1CCCO1 (stereo unspecified),-97*
Cc1ccc2nc(N(CCN(C)C)C(=O)c3ccc4c(c3)OCCO4)sc2c1,-110*
O=C(Nc1ccc2c(c1)OCCO2)c1cnc2n(c1=O)CCS2,-75*
O=Cc1ccc(-c2nc3ccccc3s2)o1,-98*
COc1ccc(-c2cc(C(=O)Nc3cccc(Cl)c3)no2)cc1,-266*
Oc1csc(Cc2nc(-c3ccc4ccccc4c3)cs2)n1,-236*
CCN(CC)C(=O)c1cc(-c2ccc(Br)cc2)on1,-152*
COc1ccc(-n2nc([N+](=O)[O-])c(=NCc3cccnc3)n2O)cc1,-121*
Cc1ccc(CNC(=O)Nc2ccc(Cl)cc2)cc1,-99*
O=C(COc1ccccc1[N+](=O)[O-])N/N=C/C=C/c1ccco1,-73*
Cc1ccc(OCCn2nnc3ccccc32)cc1C,-200*
SMILES,aSyn UTR act
Clc1cccc(Cl)c1Cn1ccc(C2CC2)n1,-100*
CCCCC(=O)NC(c1ccccc1Cl)c1ccc2cccnc2c1O (stereo unspecified),83
Cc1nc(NC(=O)c2ccccc2)sc1-c1csc(Nc2ccc(C(=O)O)cc2)n1,-73*
CCc1nnc(NC(=O)c2nc(S(=O)(=O)Cc3cccc(C)c3)ncc2Cl)s1,-114*
Cn1cccc1/C=N/NC(=O)c1cc2ccccc2cc1O,-82*
C#C[C@]1(O)CC[C@H]2[C@@H]3CCc4cc(OC5CCCC5)ccc4[C@H]3CC[C@@]21C,-75*
Cc1nc(NC(=O)c2oc3ccccc3c2C)sc1C(=O)N(C)C,-193*
Cc1ccc(S(=O)(=O)NC(=O)Nc2ccc(N(C)C)cc2)cc1,-111*
COc1ccccc1OCCCC(=O)Nc1nccs1,-97*
COc1ccc(C(=O)Nn2c(SCC(=O)NCc3ccccc3)nc3ccccc3c2=O)cc1,77
CNC(=O)c1c(Cl)cnn1-c1ccc(C)cc1,-151*
CC(=O)c1ccc(NC(=O)C2CCN(S(=O)(=O)c3cccs3)CC2)cc1,-80*
CN(C)c1ccc(NC(=O)CN2CCc3ccccc3C2)cc1,-79*
CC1CCN(c2ccc(NC(=O)c3cccnc3Cl)cc2)CC1,-69*
Clc1ccc(OCc2cn3ccccc3n2)c2ncccc12,-158*
C=CCNC(=O)c1ccc(CN(c2ccc(OCC)cc2)S(=O)(=O)c2ccc(C)cc2)cc1,-93*
CC1CCC/C(=N\NC(=S)Nc2ccccc2)C1 (stereo unspecified),-94*
Cc1ccc2nc(N(CCN3CCOCC3)C(=O)CCS(=O)(=O)c3ccccc3)sc2c1,-93*
Cc1ccc2nc(-c3ccc(NC(=S)NC(=O)C(C)C)cc3)sc2c1,-208*
CCN(CC)C(=S)SCC(=O)c1ccc(Br)cc1,-110*
Cn1cc([N+](=O)[O-])c(C(=O)Nc2sc3c(c2C#N)CCC3)n1,64
O=C1N(Cc2ccc(F)cc2)CCN1c1ccc(F)cc1,-81*
Cc1cc2cc(CN(Cc3ccco3)S(=O)(=O)c3c(C)ccc4nsnc34)c(=O)[nH]c2cc1C,89
CN(C)C(/C=C/Nc1ccc(F)cc1)=C(C#N)C#N,-63*
O=C(c1cc(-c2ccccc2)on1)N1CCCCCC1,-200*
SMILES,aSyn UTR act
CCCc1c(C)c2ccc(OCC(C)=O)cc2oc1=O,-143*
c1ccc(-c2nnc(SCc3cn4ccsc4n3)o2)cc1,-75*
Oc1ccc(Cl)cc1-c1cc(-c2ccccc2)n[nH]1,-99*
O=C(Nc1ccc(N2CCCC2)c(Cl)c1)c1ccc2c(c1)OCCO2,-78*
CC(CC(=O)Nc1nc2ccccc2[nH]1)c1ccccc1 (stereo unspecified),-189*
O=C1C=C(c2cccs2)C[C@H](c2ccccc2)[C@H]1n1nnc([N+](=O)[O-])n1,71
CN(C)c1ccc(NC(=O)c2ccc([N+](=O)[O-])cc2Cl)cc1,-76*
O=c1c2ccccc2oc2cc(C#CC3(O)CCCCC3)ccc12,77

# Source: PubChem
